Source: PubChem BioAssay
Sampled rows, rich in hits. Any-hit rate of the full collection: about 0.56%.
Tb PFK inh: blocks T. brucei phosphofructokinase; AID 485367; Potency, µM (doses to about 57.5 µM), for the others: at the highest dose activity, negative = inhibition, actives largely listed as inhibitors; 330,000 compounds, 0.17% hits; T. brucei PFK, ADP-Glo luminescence;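 further: potency means the concentration at half of the fitted maximal effect; 0% = uninhibited 1x PFK enzyme wells and -100% = no-enzyme wells; nearly all actives have a fitted effect of over 60% in size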
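Compounds were pin-transferred as a titration series up to 57 uM into substrate buffer (0.5 mM F6P, 0.1 mM ATP, pH 8.0), then 1.25 nM PFK was added and reactions ran 45 min before ADP-Glo detection.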
CBFb-RUNX1 inh: CBF-beta/RUNX1 interaction disruption; Q01196+Q13951; 230,000 tested, under 10 active; AlphaScreen CBFb-His/RUNX1-biotin binding, biochemical; Potency, µM (highest dose often 59.8 µM), for inactives: at the top dose activity, negative = inhibition, actives largely listed as inhibitors; further: % of control where 0% means no effect
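Room-temperature protein-protein interaction test with 30 nM each of His-tagged CBF-beta and biotinylated RUNX1, 15 min with compound, then 90 min with nickel plus streptavidin beads. Signal read in AlphaScreen mode.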
Luc counter: counter-screen: inhibitors of Kinase-Glo firefly luciferase; Q27757; Kinase-Glo luciferase, ATP luminescence, 8 min; Potency, µM (highest dose often 38.3 µM), inactives show at the highest dose activity change, negative = inhibition, usual class: inhibitors; 200,000 compounds, 0.28% hits; AID 1379; further: potency means the concentration at half of the fitted maximal effect; on the % scale 0 is the no-effect control and ±100 the full control effect; nearly all actives have a fitted effect of over 60% in size
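Compounds were added to a substrate mix at pH 7.2 (50 mM imidazole, 10 uM ATP, within the enzyme's linear range), followed by Kinase-Glo detection reagent; luminescence was measured after 8 minutes at ambient temperature.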
GALK inhibitor: inhibitors of human galactokinase; Potency, µM (top dose mostly 57.5 µM), inactives show top-dose activity change, negative = inhibition, usual class: inhibitors; AID 1868; P51570; 270,000 compounds, 0.007% hits; Purified GALK, Kinase-Glo residual ATP luminescence; further: potency means the concentration at half of the fitted maximal effect; on the % scale 0 is the no-effect control and ±100 the full control effect
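Kinase-Glo Plus luminescence measured ATP left after a 1 h room-temperature reaction. The reaction used 5 nM GALK, 100 uM galactose and 35 uM ATP at pH 8.0 (20 mM HEPES, 5 mM MgCl2, 60 mM NaCl, 1 mM DTT, 0.01% BSA).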
PKM2 activator: activators of human pyruvate kinase M2; P14618; purified PKM2, Kinase-Glo ATP luminescence, activation; response scale: 0% is enzyme alone, no compound; Potency, µM (highest dose often 57.5 µM), for inactives: at the top dose activation, most hits filed as activators; 260,000 compounds, 0.34% hits; AID 1631; further: potency means the concentration at half of the fitted maximal effect; on the % scale 0 is the no-effect control and ±100 the full control effect; nearly all actives have a fitted effect of over 55% in size
Target sequence (P14618 whole entry, looked up): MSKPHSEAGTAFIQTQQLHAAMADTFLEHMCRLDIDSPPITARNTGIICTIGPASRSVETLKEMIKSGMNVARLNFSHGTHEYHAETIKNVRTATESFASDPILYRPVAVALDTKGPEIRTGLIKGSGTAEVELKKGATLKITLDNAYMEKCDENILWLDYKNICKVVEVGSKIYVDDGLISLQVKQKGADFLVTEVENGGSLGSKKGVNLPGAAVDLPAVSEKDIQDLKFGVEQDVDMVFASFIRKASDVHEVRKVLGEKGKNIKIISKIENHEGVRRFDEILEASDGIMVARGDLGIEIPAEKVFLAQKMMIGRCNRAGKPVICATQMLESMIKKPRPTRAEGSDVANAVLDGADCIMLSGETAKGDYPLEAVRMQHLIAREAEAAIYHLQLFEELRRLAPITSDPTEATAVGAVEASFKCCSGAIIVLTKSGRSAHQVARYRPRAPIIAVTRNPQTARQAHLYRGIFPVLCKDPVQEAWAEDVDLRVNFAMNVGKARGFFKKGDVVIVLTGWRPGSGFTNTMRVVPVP
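Purified hPK-M2 (>95% pure) converted ADP (0.1 mM final) to ATP with 0.5 mM PEP in 50 mM imidazole pH7.2, KCl, MgCl2, Tween 20, BSA; 1 h at room temperature. ATP detected by Kinase-Glo luminescence.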
HeLa tox: counter-screen for pyruvate kinase M2 activators: HeLa cytotoxicity. 230 tested, under 10 active. activity change, negative = cytotoxicity, % at 57.5 µM. HeLa viability, CellTiter-Glo ATP luminescence, 24 h. shares compounds with PKM2 activator; further: % of control where 0% means no effect
* hit, by the source's call; ? = inconclusive; / = not tested or not shown; [ ] = dose if it differs, or a comment. The call rests on the fitted dose curve; in most records, active means well fitted curve in the direction sought with a large enough effect; inconclusive means small, poorly fitted or top-dose-only effect, or another doubt; inactive means no such curve, though single readings can be large; an effect the other way counts as inactive or inconclusive.

SMILES	Tb PFK inh	CBFb-RUNX1 inh	Luc counter	GALK inhibitor	PKM2 activator	HeLa tox
C/C(N=NC(=[SH+])SCc1ccccc1)=C1\C=CC=CN1.[Cl][Cu]	/	/	0%[7.66 µM]	/	/	/
COc1ccc(C(=O)O/N=C(/c2ccccc2)c2ccncc2)cc1	-7%	1%	-9%	-1%	-1%	/
O=C(O)c1cc(-c2ccco2)nn1-c1cccc(Cl)c1	-20%	?	-1%	11%	25µM*	-1
Cc1ncc(COP(=O)(O)O)c(C)c1O	/	/	-3%[7.66 µM]	/	/	/
Cc1oc(=O)c(NC(=O)c2cccc(Cl)c2)cc1C(=O)c1ccccc1	?	1%	-1%	-3%	7.1µM*	/
CCCCc1cc2c(cn1)=C(OC(=O)c1ccco1)C(C)(OC(=O)CC)C(=O)C=2 (stereo not given)	/	-3%[13.1 µM]	-4%[7.66 µM]	/	-9%[11.5 µM]	/
COC(=O)[C@@]1(Cc2ccc(F)cc2)[C@@H]2C(=CC(=O)[C@H]2CC(=O)C(=O)N(C)C)CN1C(=O)c1ccccc1	/	3%	0%	/	14%	/
Cc1ccc2nc(SCC(=O)c3ccc4c(c3)NC(=O)CO4)[nH]c2c1	-3%	-15%	1%	0%	-5%	/
COc1ccc(Cn2ncc3c4sc(C)cc4n(C)c3c2=O)cc1F	/	/	/	/	/	11
Cc1cc2c(s1)c1cnn(Cc3ccc(F)c(F)c3F)c(=O)c1n2C	/	/	/	/	/	-18
CCOC(=O)CCN1C(=O)[C@@H]2[C@H]3C(=CC[C@H]2C1=O)C(=O)[C@H]1O[C@H]1[C@H]3O	/	-4%[13.1 µM]	/	/	/	/
COc1ccc2nc(N=Nc3ccc(N(C)C)cc3)sc2c1	-8%	?	11µM*	8%	-21%	/
Cc1ccccc1-n1nnnc1SCc1cc(=O)n2ccsc2n1	-5%	5%	4%	-1%	0.79µM*	-20
O=C(c1cccs1)N1CCCC(c2nc3c(nnn3Cc3cccc(Cl)c3)c(=O)[nH]2)C1 (stereo not given)	0%	/	/	-1%	12%	/
CNc1c([N+](=O)[O-])cnn1-c1ccc(Cl)cc1	-1%	-8%	-3%	2%	7.9µM*	8
CN(C)c1ccc(N/C=C/C(=O)C(C)(C)C)cc1	-4%	-14%	16%	-4%	3%	/
O=C(O)c1ccc(Cl)c(S(=O)(=O)Nc2ccccc2F)c1	/	/	1%	/	/	/
C[C@@H]1CN(S(=O)(=O)c2ccc3c(c2)OCCO3)CCN1S(=O)(=O)c1c(F)cccc1F	1%	/	/	/	/	-2
Cc1cc2c(s1)c1c(n2C)C(=O)N(Cc2ccccc2F)C1	0%	/	/	/	/	13[23.3 µM]
COC(=O)[C@H](Cc1ccccc1)NC(=O)[C@@H](C)CO	/	4%[13.1 µM]	/	/	/	/
C[C@H](NC(=O)c1ccc(Cl)c(Cl)c1)c1ccc(-c2ccccc2)cc1	/	/	-9%[7.66 µM]	/	/	/
O=S(=O)(c1ccc2c(c1)OCCO2)N1CCN(S(=O)(=O)c2ccc(F)cc2F)CC1	/	/	/	/	/	0
COc1cccc(NC(=O)CSc2nnc(-c3ccc(C)cc3)o2)c1	-5%	-1%	1%	2%	1.3µM*	8
O=C(NCc1cccs1)C1CCN(S(=O)(=O)N2CCCC2)CC1	1%	4%	-1%	0%	0%	/
Cc1cc(=O)[nH]c2ccc(S(=O)(=O)Nc3ccc(O)cc3)cc12	1%	/	/	4%	2.2µM*	-6
SMILES	Tb PFK inh	CBFb-RUNX1 inh	Luc counter	GALK inhibitor	PKM2 activator	HeLa tox
O=C(CCCN1C(=O)/C(=C/c2cccs2)SC1=S)Nc1cccc(O)c1	0%	/	/	0%	/	/
CCn1c(N)c(C(=O)NCc2ccco2)sc1=S	-25%	7%	3%	3%	3.5µM*	-26
COc1ccc(C(=O)N/N=C/c2ccc(N3CCOCC3)o2)cc1OC	1%	-7%	-1%	-1%	2.5µM*	1
Cc1cccc(N2CCN(C(=O)c3c(C)nn(Cc4ccccc4Cl)c3C)CC2)c1C	3%	13%	2%	1%	3.5µM*	?
O=C(CCl)Nc1nc(-c2ccco2)c(-c2ccco2)s1	-7%	?	-3%	-8%	27%	/
CNc1c([N+](=O)[O-])cnn1-c1ccc(F)cc1	1%	0%	-1%	1%	20%	/
COc1ccc2c3c([nH]c2c1)[C@H]1C[C@@H]2[C@@H](C[C@@H](O)[C@H](OC)[C@H]2C(=O)O)CN1CC3	/	/	-7%[7.66 µM]	/	/	/
Cc1ccnc(SCc2cn3c(C)cc(C)nc3n2)n1	-2%	-1%	2%	13%	0%	/
O=C(NCc1nnc2c(C(F)(F)F)cc(Cl)cn12)c1cccs1	1%	/	/	10%	2.8µM*	0
CCN1C/C(=C/c2cccs2)c2nc3ccccc3c(C(=O)O)c2C1	-5%	-8%	/	5%	-3%	/
CS(=O)(=O)Nc1ccc(C2=NN(C(=O)c3ccco3)C(c3ccccc3F)C2)cc1 (stereo not given)	3%	-4%	5%	-2%	3.2µM*	0
O=C1C[C@H]2OCC=C3CN4CC[C@@]5(C(=O)O)[C@H](N1)C2[C@H]3C[C@H]45 (stereo not given in full)	/	/	-2%[7.66 µM]	/	/	/
Cc1cc2c(s1)c1cnn(Cc3ccc(C(F)(F)F)cc3)c(=O)c1n2C	/	/	/	/	/	7
O=S(=O)(NC1CCN(S(=O)(=O)c2c(F)cccc2F)C1)c1ccc2c(c1)OCCO2 (stereo not given)	3%	/	/	/	/	?
Cc1c(C(=O)N2CCOCC2)[nH]c2c1C(=O)CC(c1ccccc1Cl)C2 (stereo not given)	6%	-2%	3%	-3%	16µM*	-14
O=C(CSc1n[nH]c(-c2cccs2)n1)N1CCCC1	-1%	/	/	/	/	/
C=CC(=O)OCC(CO)(COC(=O)C=C)COC(=O)C=C	/	0%[21.7 µM]	/	/	/	/
CCCCCCCCCCOc1cc(OCCCCCCCCCC)cc(N(CC(=O)O)CC(=O)O)c1	/	29%	/	/	/	/
O=C(Cc1cccs1)N1CCCC(c2nc3c(nnn3Cc3cccc(Cl)c3)c(=O)[nH]2)C1 (stereo not given)	-8%	-3%	0%	4%	16µM*	-12
O=C(O)c1ccccc1NS(=O)(=O)c1cccc2ccccc12	/	/	-3%	/	/	/
Nc1ccc(S(=O)(=O)NCCS(=O)(=O)O)cc1	/	/	-2%[7.66 µM]	/	/	/
Cc1cccc(NS(=O)(=O)c2cc3c(cc2C)NC(=O)CO3)c1	-4%	/	/	/	0.71µM*	-15
Cc1cc2c(s1)c1cnn(Cc3cccc(Cl)c3)c(=O)c1n2C	/	/	/	/	/	-1
Cn1c2cc(S(C)=O)sc2c2cnn(Cc3ccccc3F)c(=O)c21 (stereo not given)	/	/	/	/	/	10
Cc1cc2c(s1)c1cnn(Cc3cccc(F)c3)c(=O)c1n2C	/	/	/	/	/	-3
CCc1ccc(S(=O)(=O)Nc2ccc(O)c(C(=O)O)c2)cc1	/	/	-1%	/	/	/
NC=O	/	6%[21.7 µM]	/	/	/	/
Cc1cc2c(s1)c1cnn(Cc3ccc(C(C)C)cc3)c(=O)c1n2C	/	/	/	/	/	-7
CC(C)(C)OC(=O)[C@H](C1N[C@@H](C(=O)O)C(C)(C)S1)N1C(=O)c2ccccc2C1=O (stereo not given in full)	/	/	-4%[7.66 µM]	/	/	/
